# Article PMC7862700, “An all-to-all approach to the identification of sequence-specific readers for epigenetic DNA modifications on cytosine”
# Tests used:
# Experiment in all cases: DAPPL (digital affinity profiling via proximity ligation, sequencing); 10 mM Tris-HCl pH 7.5, 50 mM NaCl, 1 mM DTT, 4% glycerol, room temperature, 30 min; GST-TFs on glutathione beads, 16-mer random dsDNA library, 0.1% formaldehyde crosslink after washing; high values mean tight binding
# Conditions in all cases: protein: recombinant; tags: N-terminal GST; dsDNA, one strand shown
# FLI1 = target: T1, FLI1 (Homo sapiens, UniProt Q01543 1-452)
# T1 sequence: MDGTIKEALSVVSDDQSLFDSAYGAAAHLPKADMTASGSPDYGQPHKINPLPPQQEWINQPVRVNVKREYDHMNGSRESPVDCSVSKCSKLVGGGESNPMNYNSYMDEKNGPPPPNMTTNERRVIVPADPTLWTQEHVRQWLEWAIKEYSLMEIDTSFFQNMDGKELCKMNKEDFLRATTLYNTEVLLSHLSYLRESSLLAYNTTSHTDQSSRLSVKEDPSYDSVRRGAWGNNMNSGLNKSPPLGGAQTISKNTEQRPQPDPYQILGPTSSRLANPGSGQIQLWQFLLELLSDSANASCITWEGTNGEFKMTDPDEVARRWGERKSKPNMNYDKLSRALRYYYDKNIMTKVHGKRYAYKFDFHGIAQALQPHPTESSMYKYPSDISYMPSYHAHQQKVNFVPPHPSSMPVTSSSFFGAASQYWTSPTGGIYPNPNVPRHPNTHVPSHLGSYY
# Summary of the method: (§1)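 Yeast served to express human transcription factors as GST fusions, which were then captured on glutathione beads and labelled with DNA barcodes. Pooled with a tag-only sample, they were incubated with 200 nmole of a 16-mer random double-stranded DNA library for 30 min at room temperature in Tris/NaCl/DTT/glycerol buffer, washed, crosslinked with 0.1% formaldehyde, ligated by proximity, amplified by PCR and sequenced. Dividing each hexamer's read frequency for a factor by its frequency for the tag-only sample gives the binding signal.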
# ELK1 = target: T2, ELK1 (Homo sapiens, UniProt P19419 1-428)
# T2 sequence: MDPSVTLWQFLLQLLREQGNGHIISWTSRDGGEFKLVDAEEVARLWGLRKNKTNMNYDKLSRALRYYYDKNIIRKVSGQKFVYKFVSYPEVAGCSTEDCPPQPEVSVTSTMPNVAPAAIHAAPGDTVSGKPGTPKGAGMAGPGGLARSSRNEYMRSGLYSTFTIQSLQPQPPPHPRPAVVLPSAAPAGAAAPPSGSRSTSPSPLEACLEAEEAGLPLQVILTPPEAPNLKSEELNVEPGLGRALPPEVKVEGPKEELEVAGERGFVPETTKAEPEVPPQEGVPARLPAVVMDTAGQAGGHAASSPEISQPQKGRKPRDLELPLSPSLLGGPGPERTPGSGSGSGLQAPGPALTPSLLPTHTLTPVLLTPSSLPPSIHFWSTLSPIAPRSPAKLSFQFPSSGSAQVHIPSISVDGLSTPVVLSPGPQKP
# Summary of the method: as §1
# GABPA = target: T3, GABPA (Homo sapiens, UniProt Q06546 1-454)
# T3 sequence: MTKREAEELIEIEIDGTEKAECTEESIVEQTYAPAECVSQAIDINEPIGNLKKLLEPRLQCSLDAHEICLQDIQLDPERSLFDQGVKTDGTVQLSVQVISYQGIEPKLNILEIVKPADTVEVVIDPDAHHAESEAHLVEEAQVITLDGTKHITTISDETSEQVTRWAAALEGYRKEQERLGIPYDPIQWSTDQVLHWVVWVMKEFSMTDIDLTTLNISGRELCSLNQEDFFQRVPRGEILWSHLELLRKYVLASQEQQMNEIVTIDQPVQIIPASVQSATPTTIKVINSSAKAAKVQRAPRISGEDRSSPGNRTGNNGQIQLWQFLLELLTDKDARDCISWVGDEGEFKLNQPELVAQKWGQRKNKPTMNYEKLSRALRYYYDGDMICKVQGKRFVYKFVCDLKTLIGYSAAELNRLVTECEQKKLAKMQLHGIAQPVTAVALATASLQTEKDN
# Summary of the method: as §1
# ELF1 = ELF1 (Homo sapiens, UniProt P32519 1-619)
# ELF1, sequence (P32519 whole entry): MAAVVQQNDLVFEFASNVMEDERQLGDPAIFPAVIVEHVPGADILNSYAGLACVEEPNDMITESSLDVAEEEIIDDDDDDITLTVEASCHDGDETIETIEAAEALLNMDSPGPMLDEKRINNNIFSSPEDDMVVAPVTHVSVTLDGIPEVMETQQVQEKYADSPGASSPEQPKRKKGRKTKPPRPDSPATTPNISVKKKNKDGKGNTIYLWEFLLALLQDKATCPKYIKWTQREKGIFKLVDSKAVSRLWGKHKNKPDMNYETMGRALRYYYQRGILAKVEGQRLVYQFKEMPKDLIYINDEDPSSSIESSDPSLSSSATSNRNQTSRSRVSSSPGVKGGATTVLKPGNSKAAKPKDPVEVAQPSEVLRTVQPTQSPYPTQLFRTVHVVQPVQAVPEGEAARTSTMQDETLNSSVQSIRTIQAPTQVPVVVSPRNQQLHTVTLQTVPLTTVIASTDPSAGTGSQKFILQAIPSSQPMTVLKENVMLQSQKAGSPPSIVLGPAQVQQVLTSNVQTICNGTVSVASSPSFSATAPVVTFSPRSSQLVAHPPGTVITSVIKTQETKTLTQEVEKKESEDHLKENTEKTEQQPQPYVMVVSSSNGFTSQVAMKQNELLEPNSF
# Summary of the method: as §1
# SPIB = SPIB (Homo sapiens, UniProt Q01892 1-262)
# SPIB, sequence (Q01892 whole entry): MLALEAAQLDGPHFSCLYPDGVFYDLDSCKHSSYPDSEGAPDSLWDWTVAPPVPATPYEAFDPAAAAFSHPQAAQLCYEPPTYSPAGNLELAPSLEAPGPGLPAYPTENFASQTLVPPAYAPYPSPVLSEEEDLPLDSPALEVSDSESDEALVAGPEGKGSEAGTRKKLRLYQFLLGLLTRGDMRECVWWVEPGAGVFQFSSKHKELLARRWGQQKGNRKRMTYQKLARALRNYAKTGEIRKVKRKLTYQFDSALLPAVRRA
# Summary of the method: as §1
# ELK3 = target: T4, ELK3 (Homo sapiens, UniProt P41970 1-407)
# T4 sequence: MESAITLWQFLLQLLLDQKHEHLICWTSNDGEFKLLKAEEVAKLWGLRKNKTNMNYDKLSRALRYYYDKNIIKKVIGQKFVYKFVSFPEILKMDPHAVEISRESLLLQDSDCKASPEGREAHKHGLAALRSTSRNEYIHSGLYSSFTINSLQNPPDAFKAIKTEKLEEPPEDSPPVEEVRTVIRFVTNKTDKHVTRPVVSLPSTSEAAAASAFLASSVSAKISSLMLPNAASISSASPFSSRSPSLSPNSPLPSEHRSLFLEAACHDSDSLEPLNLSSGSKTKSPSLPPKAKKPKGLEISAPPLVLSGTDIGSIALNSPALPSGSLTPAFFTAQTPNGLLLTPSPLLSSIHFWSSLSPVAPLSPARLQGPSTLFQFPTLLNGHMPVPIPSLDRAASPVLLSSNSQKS
# Summary of the method: as §1
# ELK4 = target: T5, ELK4 (Homo sapiens, UniProt P28324-2 1-405)
# T5 sequence: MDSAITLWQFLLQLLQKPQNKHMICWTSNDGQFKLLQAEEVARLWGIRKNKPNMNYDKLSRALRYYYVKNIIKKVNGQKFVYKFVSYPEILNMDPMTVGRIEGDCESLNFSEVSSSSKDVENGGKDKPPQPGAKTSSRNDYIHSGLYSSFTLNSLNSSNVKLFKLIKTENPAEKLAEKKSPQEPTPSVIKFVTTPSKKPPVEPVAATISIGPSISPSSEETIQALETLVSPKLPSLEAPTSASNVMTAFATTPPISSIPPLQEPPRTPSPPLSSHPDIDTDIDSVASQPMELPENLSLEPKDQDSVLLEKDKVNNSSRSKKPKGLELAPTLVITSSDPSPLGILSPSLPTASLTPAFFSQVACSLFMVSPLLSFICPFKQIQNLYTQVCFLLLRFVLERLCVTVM
# Summary of the method: as §1
# ETV2 = target: T6, ETV2 (Homo sapiens, UniProt O00321 1-342)
# T6 sequence: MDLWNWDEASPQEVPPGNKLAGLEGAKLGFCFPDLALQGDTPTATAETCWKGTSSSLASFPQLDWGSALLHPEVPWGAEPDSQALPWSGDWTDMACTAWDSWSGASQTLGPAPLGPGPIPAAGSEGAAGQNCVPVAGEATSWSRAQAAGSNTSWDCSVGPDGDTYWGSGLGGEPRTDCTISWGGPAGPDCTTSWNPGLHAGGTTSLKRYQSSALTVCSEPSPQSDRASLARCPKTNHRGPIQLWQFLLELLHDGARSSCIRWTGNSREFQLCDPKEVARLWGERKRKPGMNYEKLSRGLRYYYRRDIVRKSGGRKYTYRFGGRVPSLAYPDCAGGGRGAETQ
# Summary of the method: as §1
# ELF3 = target: T7, ELF3 (Homo sapiens, UniProt P78545 1-371)
# T7 sequence: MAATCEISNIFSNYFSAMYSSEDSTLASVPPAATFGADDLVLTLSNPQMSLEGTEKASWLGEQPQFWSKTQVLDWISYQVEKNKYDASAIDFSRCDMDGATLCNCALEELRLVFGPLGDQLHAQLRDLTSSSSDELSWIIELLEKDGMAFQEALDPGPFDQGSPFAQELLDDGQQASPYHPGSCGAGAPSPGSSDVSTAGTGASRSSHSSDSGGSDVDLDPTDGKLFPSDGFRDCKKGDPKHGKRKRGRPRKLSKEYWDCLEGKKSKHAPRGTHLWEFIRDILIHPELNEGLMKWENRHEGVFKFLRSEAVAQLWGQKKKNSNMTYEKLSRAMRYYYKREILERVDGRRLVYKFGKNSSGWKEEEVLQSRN
# Summary of the method: as §1
# ETV1 = ETV1 (Homo sapiens, UniProt P50549 1-477)
# ETV1, sequence (P50549 whole entry): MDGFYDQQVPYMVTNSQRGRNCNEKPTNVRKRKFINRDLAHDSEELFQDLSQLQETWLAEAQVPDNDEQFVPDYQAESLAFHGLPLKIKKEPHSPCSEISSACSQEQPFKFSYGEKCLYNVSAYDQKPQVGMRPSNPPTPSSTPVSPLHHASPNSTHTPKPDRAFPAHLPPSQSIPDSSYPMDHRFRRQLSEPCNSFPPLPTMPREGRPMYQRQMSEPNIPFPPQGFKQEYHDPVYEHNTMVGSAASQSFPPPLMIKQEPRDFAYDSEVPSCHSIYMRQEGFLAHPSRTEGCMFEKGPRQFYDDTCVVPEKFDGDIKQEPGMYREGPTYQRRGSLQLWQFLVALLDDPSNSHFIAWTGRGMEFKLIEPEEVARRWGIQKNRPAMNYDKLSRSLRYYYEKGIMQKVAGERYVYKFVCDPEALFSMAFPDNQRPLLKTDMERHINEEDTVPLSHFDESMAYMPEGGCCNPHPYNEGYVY
# Summary of the method: as §1
# ETV3L = target: T8, ETV3L (Homo sapiens, UniProt Q6ZN32 1-361)
# T8 sequence: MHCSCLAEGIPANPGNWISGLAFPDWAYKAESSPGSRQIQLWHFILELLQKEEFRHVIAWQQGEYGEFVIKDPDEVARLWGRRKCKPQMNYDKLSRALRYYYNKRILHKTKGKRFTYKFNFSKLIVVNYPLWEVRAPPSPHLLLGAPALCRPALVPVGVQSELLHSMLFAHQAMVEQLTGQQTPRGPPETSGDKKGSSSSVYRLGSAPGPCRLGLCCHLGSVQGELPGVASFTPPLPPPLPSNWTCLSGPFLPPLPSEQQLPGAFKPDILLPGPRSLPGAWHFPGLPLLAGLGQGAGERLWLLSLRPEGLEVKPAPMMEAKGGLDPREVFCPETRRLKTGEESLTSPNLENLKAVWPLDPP
# Summary of the method: as §1
# ETV7 = target: T9, ETV7 (Homo sapiens, UniProt Q9Y603 1-341)
# T9 sequence: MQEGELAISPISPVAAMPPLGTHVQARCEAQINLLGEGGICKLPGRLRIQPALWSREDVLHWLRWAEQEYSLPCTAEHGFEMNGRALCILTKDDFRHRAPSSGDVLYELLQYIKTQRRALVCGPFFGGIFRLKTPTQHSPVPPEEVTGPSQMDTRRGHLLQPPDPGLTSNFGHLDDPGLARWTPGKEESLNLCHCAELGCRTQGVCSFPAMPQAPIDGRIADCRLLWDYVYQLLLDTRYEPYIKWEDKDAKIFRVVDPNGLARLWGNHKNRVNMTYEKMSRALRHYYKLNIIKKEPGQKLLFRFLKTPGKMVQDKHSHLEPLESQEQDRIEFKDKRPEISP
# Summary of the method: as §1
# ETV3 = target: T10, ETV3 (Homo sapiens, UniProt P41162-2 1-143)
# T10 sequence: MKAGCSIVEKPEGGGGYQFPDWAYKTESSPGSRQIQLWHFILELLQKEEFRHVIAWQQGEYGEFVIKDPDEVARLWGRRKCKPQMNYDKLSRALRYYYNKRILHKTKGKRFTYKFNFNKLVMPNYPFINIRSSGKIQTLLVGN
# Summary of the method: as §1
sequence,measurement,setting,value
GGTTCT,binding signal,FLI1,"1.07 fold enrichment (6-mer frequency, TF over GST control)"
same,binding signal,ELK1,"1.02 fold enrichment (6-mer frequency, TF over GST control)"
same,binding signal,GABPA,"1.02 fold enrichment (6-mer frequency, TF over GST control)"
same,binding signal,ELF1,"1.03 fold enrichment (6-mer frequency, TF over GST control)"
same,binding signal,SPIB,"1.05 fold enrichment (6-mer frequency, TF over GST control)"
same,binding signal,ELK3,"1.11 fold enrichment (6-mer frequency, TF over GST control)"
same,binding signal,ELK4,"1.03 fold enrichment (6-mer frequency, TF over GST control)"
same,binding signal,ETV2,"1.19 fold enrichment (6-mer frequency, TF over GST control)"
same,binding signal,ELF3,"1.08 fold enrichment (6-mer frequency, TF over GST control)"
same,binding signal,ETV1,"1.01 fold enrichment (6-mer frequency, TF over GST control)"
same,binding signal,ETV3L,"1.01 fold enrichment (6-mer frequency, TF over GST control)"
same,binding signal,ETV7,"1.01 fold enrichment (6-mer frequency, TF over GST control)"
same,binding signal,ETV3,"1 fold enrichment (6-mer frequency, TF over GST control)"
